Assay results as given in PubChem BioAssay AID1159580 (chemical genetic matrix, 2015).
Values joined by “and” are separate entries in the source; they are usually repeats but may differ in a detail not shown here. Equal values may be shown once. Among all 5,500 compounds or so, about 2,000 (36%) were called active. Inconclusive results (about 18%) are left out. Rule as the data show it: active = normalized growth mostly below about 0.91 (no sharp cut-off); inconclusive = no clear call, values can overlap the other calls; inactive = mostly above about 0.92. The list shows a part of the results.

Assay: chemical genetic growth profiling, strain panel (AID 1159580);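 also: tested at 20 µM; growth read once vehicle control cultures reached saturation at 30 °C; 1 = growth at the plate median or of vehicle wells; lower values mean less growth of the strain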
Conditions: S. cerevisiae deletion strains, growth OD

Measured: normalized growth

CCCN1C[C@H](CSC)C[C@@H]2c3cccc4[nH]cc(c34)C[C@H]21
inactive: locus YAL013W, strain DEP1, stronger effect = lower value 0.997 | locus YAL021C, strain ccr4, stronger effect = lower value 0.978 | locus YAL026C, strain drs2, stronger effect = lower value 1.02 | locus YAL030W, strain snc1, stronger effect = lower value 1.02 | locus YBL061C, strain skt5, stronger effect = lower value 1.01 | locus YBR009C, strain hhf1, stronger effect = lower value 1.02 | locus YBR021W, strain FUR4, stronger effect = lower value 0.965 | locus YBR023C, strain chs3, stronger effect = lower value 0.998 | locus YBR171W, strain sec66, stronger effect = lower value 1.02 | locus YBR229C, strain ROT2, stronger effect = lower value 1 | locus YBR231C, strain swc5, stronger effect = lower value 1.01 | locus YBR279W, strain paf1, stronger effect = lower value 0.996 | locus YCL011C, strain gbp2, stronger effect = lower value 1.02 | locus YCL016C, strain dcc1, stronger effect = lower value 1.01 | locus YCL029C, strain bik1, stronger effect = lower value 1.02 | locus YCL069W, strain vba3, stronger effect = lower value 1.01 | locus YCR088W, strain abp1, stronger effect = lower value 1.01 | locus YDL005C, strain med2, stronger effect = lower value 0.994 | locus YDL035C, strain GPR1, stronger effect = lower value 0.992 | locus YDL040C, strain nat1, stronger effect = lower value 0.996 | locus YDL074C, strain BRE1, stronger effect = lower value 0.975 | locus YDL101C, strain DUN1, stronger effect = lower value 0.992 | locus YDL134C, strain PPH21, stronger effect = lower value 1.01 | locus YDL185W, strain tfp1, stronger effect = lower value 1.02 | locus YDL192W, strain arf1, stronger effect = lower value 1.02 | locus YDR001C, strain nth1, stronger effect = lower value 1.01 | locus YDR069C, strain doa4, stronger effect = lower value 0.994 | locus YDR101C, strain arx1, stronger effect = lower value 1 | locus YDR137W, strain rgp1, stronger effect = lower value 1.1 | locus YDR150W, strain NUM1, stronger effect = lower value 0.989 | locus YDR159W, strain sac3, stronger effect = lower value 0.989 | locus YDR162C, strain NBP2, stronger effect = lower value 0.97 | locus YDR195W, strain ref2 1.03 | locus YDR297W, strain sur2, stronger effect = lower value 1.01 | locus YDR318W, strain mcm21, stronger effect = lower value 1.03 | locus YDR334W, strain swr1, stronger effect = lower value 1.02 | locus YDR335W, strain msn5, stronger effect = lower value 1.02 | locus YDR388W, stronger effect = lower value 1.02 | locus YDR392W, strain spt3, stronger effect = lower value 1.02 | locus YDR502C, strain sam2, stronger effect = lower value 1.01 | locus YEL003W, strain gim4, stronger effect = lower value 1.01 | locus YEL037C, strain rad23, stronger effect = lower value 1.01 | locus YEL061C, strain CIN8 (second series), stronger effect = lower value 1.02 | locus YEL061C, strain CIN8, stronger effect = lower value 0.999 | locus YER015W, strain faa2, stronger effect = lower value 1.01 | locus YER016W, strain bim1, stronger effect = lower value 1.02 | locus YER110C, stronger effect = lower value 1.02 | locus YER111C, strain swi4, stronger effect = lower value 1.01 | locus YER155C, strain BEM2 (second series), stronger effect = lower value 0.999 | locus YER155C, strain BEM2, stronger effect = lower value 1 | locus YER167W, strain BCK2, stronger effect = lower value 1 | locus YFR010W, strain ubp6, stronger effect = lower value 0.987 | locus YGL078C, strain dbp3, stronger effect = lower value 1.01 | locus YGL086W, strain mad1, stronger effect = lower value 1.02 | locus YGL167C, strain pmr1, stronger effect = lower value 1.02 | locus YGL173C, strain kem1, stronger effect = lower value 1 | locus YGL227W, strain vid30, stronger effect = lower value 1.01 | locus YGL240W, strain doc1, stronger effect = lower value 0.991 | locus YGL248W, strain PDE1, stronger effect = lower value 0.998 | locus YGL253W, strain hxk2, stronger effect = lower value 1.01 | locus YGR078C, strain PAC10, stronger effect = lower value 0.988 | locus YGR135W, strain pre9, stronger effect = lower value 0.985 | locus YGR229C, strain SMI1, stronger effect = lower value 0.984 | locus YGR252W, strain gcn5, stronger effect = lower value 1.06 | locus YHR013C, strain ard1, stronger effect = lower value 1 | locus YHR027C, strain rpn1, stronger effect = lower value 1.02 | locus YHR030C, strain SLT2, stronger effect = lower value 1.01 and 1.02 | locus YHR079C, strain IRE1 (second series), stronger effect = lower value 1.01 | locus YHR079C, strain IRE1, stronger effect = lower value 1.04 | locus YHR094C, strain hxt1, stronger effect = lower value 1.02 | locus YHR129C, strain ARP1, stronger effect = lower value 1 | locus YHR142W, strain chs7, stronger effect = lower value 1.02 | locus YHR200W, strain rpn10, stronger effect = lower value 1.01 | locus YIL066C, strain RNR3, stronger effect = lower value 1.01 | locus YIL073C, strain SPO22, stronger effect = lower value 1.08 | locus YIL125W, strain kgd1, stronger effect = lower value 1 | locus YIR030C, strain dcg1, stronger effect = lower value 1.01 | locus YJL092W, strain hpr5, stronger effect = lower value 1.01 | locus YJL095W, strain BCK1 (second series), stronger effect = lower value 1.01 | locus YJL095W, strain BCK1, stronger effect = lower value 0.975 and 1.04 | locus YJL115W, strain asf1, stronger effect = lower value 1.02 | locus YJL129C, strain trk1, stronger effect = lower value 1.03 | locus YJL134W, strain LCB3, stronger effect = lower value 0.993 | locus YJL154C, strain vps35, stronger effect = lower value 1.01 | locus YJL164C, strain tpk1, stronger effect = lower value 1.01 | locus YJL166W, strain qcr8, stronger effect = lower value 1.01 | locus YJL168C, strain set2, stronger effect = lower value 1.03 | locus YJL187C, strain SWE1 (second series), stronger effect = lower value 1 | locus YJR043C, strain POL32, stronger effect = lower value 1 | locus YJR066W, strain TOR1, stronger effect = lower value 0.985 | locus YJR075W, strain HOC1, stronger effect = lower value 0.98
